Source: PubChem
Env fusion inh – inhibitors of HIV-1 Env-driven cell-cell fusion, primary screen, HeLa-JRFL effector, CEM21 target cells, luciferase; inhibition, % at 12.3 µM; 360,000 compounds, 1.1% hits; AID 651610, 2012;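 active = mean replicate inhibition score of at least 50 and every replicate individually at or above 50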
Statin myotox sup – suppressors of statin myotoxicity in C2C12 myotubes, primary screen, cell-based, single point, plate reader; C2C12 myotubes + simvastatin, ATP luminescence, 48 h; scaled: DMSO 0, geranylgeraniol control 100; rescue of ATP level, % at 7.49 µM; 330,000 compounds, 0.78% hits; AID 602340, 2012;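 active = mean ATP rescue above about 67%, or every replicate alone reaching that limit, limit read from the data, passing the limit was not always enough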;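 note: myotubes were challenged with 10 µM simvastatin during compound exposure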
EWS-Fli inh – EWS/Fli-driven NR0B1 reporter inhibitors, primary screen, A673 cells, NR0B1 luciferase, luminescence, MLPCN library | viability-normalised | inhibition, % at 12.6 µM | 350,000 compounds, 0.67% hits | AID 651661, 2012;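 active = mean inhibition of at least 50% after viability correction, with every replicate also passing that limit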;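 note: firefly luciferase signal divided by Alamar Blue viability fluorescence both relative to DMSO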
PAX8 inh HTS – inhibitors of PAX8-driven TPO luciferase reporter, primary screen, RMG-I cells, single concentration; SteadyGlo, 24 h; inhibition, % at 12.6 µM; 360,000 compounds, 1.2% hits; AID 652154, 2013;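 active = mean replicate inhibition at least 60% with every replicate also reaching 60%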;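 note: luciferase light reporting Pax8 driven TPO promoter activity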
miR-122 sensor – miR-122 Renilla sensor signal increase in Huh7, primary screen, miR-122 inhibitor project, cell-based, single point, plate reader; activation (reporter increase), % at 12.5 µM; Huh7 miR-122 Renilla luciferase sensor, 48 h; neutral wells = 0, positive control = 100; 340,000 compounds, 0.3% hits;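 active = mean replicate activation score at least 90 and every replicate individually at or above 90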;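 note: higher luciferase means less miR-122 activity so hits act as miR-122 inhibitors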
INS-1E GSIS act – GLuc luminescence reporter in INS-1E cells, primary screen for activators of glucose-dependent secretion of insulin | AID 743287, 2014 | 370,000 compounds, 0.61% hits | activation, % at 16.6 µM | INS-1E GLuc reporter insulin secretion, 2-3 h;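 active = lowest replicate activation of at least 40%, so every replicate reaches that level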
Hits are given with their value; - = inactive; . = not tested or not shown; ! = a repeat was not active; [ ] = remark or other dose. Only some compounds are listed: those with a hit (about 3.1% of all), similar ones and a draw of the others.

SMILES	Env fusion inh	Statin myotox sup	EWS-Fli inh	PAX8 inh HTS	miR-122 sensor	INS-1E GSIS act
COC(=O)C1=C(C)N(Cc2ccc(F)cc2)C(=S)NC1c1ccc(Cl)cc1 (configuration not stated)	59	.	-	-	.	-
O=C(Nc1ccc(Cl)cc1)N[C@H]1CC[C@@H](CCn2cc(-c3ccccc3F)nn2)O[C@@H]1CO	-	-	-	-	.	-
O=S(=O)(NCC[C@@H]1CC[C@@H](NS(=O)(=O)c2cccc(Cl)c2)[C@@H](CO)O1)c1cccc(F)c1	-	-	-	-	.	-
Cc1nc2c(-c3ccc(F)cc3)c(C)nn2c(C)c1CCC(=O)N1CCC(Cc2ccccc2)CC1	55	-	-	-	-	-
N/C(=N\OC(=O)c1ccc([N+](=O)[O-])cc1Cl)c1ccccn1	-	-	71.8	67.8	-	-
CS(=O)(=O)Nc1ccc2c(c1)[C@@H]1C[C@@H](CC(=O)NC3CCCC3)O[C@H](CO)[C@@H]1O2	-	-	-	-	-	-
Cc1noc(C)c1NC(=O)Nc1cccc2c1O[C@H](CN(C)S(=O)(=O)c1ccc(F)cc1)[C@@H](C)CN([C@H](C)CO)C2=O	-	81!	-	-	-	-
N#Cc1c(NC(=O)CSc2nnc(-c3ccncc3)n2CC2CCCO2)sc2c1CCCC2 (configuration not stated)	-	-	.	.	-	.
O=C(C[C@@H]1C=C[C@H](NC(=O)c2ccccc2)[C@@H](CO)O1)NCc1ccc(Oc2ccccc2)cc1	-	-	-	-	-	-
COc1ccccc1NC(=O)N(C)C[C@@H]1OCc2ccccc2-c2ccccc2C(=O)N([C@@H](C)CO)C[C@H]1C	-	.	-	-	.	-
CCCc1nc2c(=O)n(C)c(=O)nc-2n(C)n1	69	-	-	104	-	-
C[C@@H]1CN([C@H](C)CO)C(=O)Cc2cc(NC(=O)Nc3cccc4ccccc34)ccc2O[C@H]1CN(C)CC1CCCCC1	-	75	-	-	-	-
O=C(C[C@@H]1C[C@H]2c3cc(NC(=O)Nc4ccc(F)cc4)ccc3O[C@H]2[C@@H](CO)O1)NC1CCCCC1	-	-	-	-	-	-
COc1ccc(NC(=O)Nc2ccc3c(c2)C(=O)N([C@H](C)CO)C[C@@H](C)[C@@H](CN(C)C(=O)NC2CCCCC2)OCCCC[C@H](C)O3)cc1	-	.	-	-	-	-
CCCn1c(O)c(N=NC(=O)c2cccnc2)c2cc(Br)ccc21	-	-	-	-	-	40.9
N#C[C@H]1[C@@H](c2ccc(C#CCC3CCCC3)cc2)[C@@H](CO)N1C(=O)c1ccccn1	-	-	-	74	.	-
Cc1ccc(S(=O)(=O)N(C)C[C@@H]2OCCCC[C@H](C)Oc3ccc(NC(=O)Nc4ccc(C(F)(F)F)cc4)cc3C(=O)N([C@H](C)CO)C[C@H]2C)cc1	-	.	-	61	-	-
C[C@@H]1CN([C@H](C)CO)C(=O)c2cc(NC(=O)Nc3ccc(C(F)(F)F)cc3)ccc2O[C@@H](C)CCCCO[C@H]1CN(C)S(=O)(=O)c1ccc(F)cc1	-	.	-	78	-	-
Cc1nn(-c2ccccc2Cl)c(Cl)c1/C=C(\C#N)C(N)=O	-	.	-	-	.	64
COc1ccc(/C=N/Nc2nc(-c3ccc(Cl)cc3)cc(C(F)(F)F)n2)c(OC)c1	-	.	.	-	.	76
Cc1ccc(S(=O)(=O)c2ccc([N+](=O)[O-])o2)cc1	-	.	-	127	.	99
Cc1noc(C)c1S(=O)(=O)N(C)C[C@H]1OCCCC[C@H](C)Oc2ccc(NC(=O)Nc3ccc4c(c3)OCO4)cc2C(=O)N([C@H](C)CO)C[C@@H]1C	57[16.7 µM]	.	-	-	-	-
CNC[C@@H]1OCCCC[C@@H](C)Oc2ccc(NC(=O)Cc3ccccc3)cc2C(=O)N([C@@H](C)CO)C[C@H]1C	-	-	-	-	-	-
COc1ccc(/C=C2/SC(=S)N(CCC(=O)O)C2=O)cc1	57.6	-	.	.	-	-
C[C@@H]1CN([C@@H](C)CO)C(=O)Cc2cc(NC(=O)c3ccncc3)ccc2O[C@@H]1CN(C)Cc1ccc(-c2ccccc2)cc1	-	-	-	102.0	-	-
SMILES	Env fusion inh	Statin myotox sup	EWS-Fli inh	PAX8 inh HTS	miR-122 sensor	INS-1E GSIS act
COc1ccc(NC(=O)N(C)C[C@H]2Oc3ccc(NC(=O)Nc4ccccc4)cc3C(=O)N([C@@H](C)CO)C[C@@H]2C)cc1	.	-	-	-	-	-
COc1ccc(N2CCN(C(c3ccco3)c3sc4nc(C)nn4c3O)CC2)cc1 (configuration not stated)	-	.	-	-	.	-
Cc1ccc(NC(=O)c2ccc([N+](=O)[O-])o2)c(C)c1	-	-	-	-	-	-
CCCN(C(=O)CCc1cn(CCC)c2ccccc12)c1ccc(Oc2cccnc2)cc1	70	.	-	-	.	-
COc1cccc(N2CCN(C(=O)c3ccc(CS(=O)c4ccc(C)cc4)o3)CC2)c1 (configuration not stated)	-	-	-	66.2	-	-
C[C@H]1CN([C@@H](C)CO)C(=O)c2cc(NC(=O)NC3CCCCC3)ccc2O[C@@H]1CN(C)S(=O)(=O)c1ccc(Cl)cc1	.	-	-	-	-	-
Cc1ccc(S(=O)(=O)Nc2ccc3c(c2)C(=O)N([C@H](C)CO)C[C@H](C)[C@H](CN(C)C(=O)c2ccccc2)OCCCC[C@H](C)O3)cc1	-	.	-	96.0	-	-
Cc1cccc(/C=C2/Sc3ccc(C(=O)NCCN4CCCC4)cc3NC2=O)c1	-	-	.	-	-	-
CC[C@@H]1CC=CC[C@@H](C)Oc2ccccc2C(=O)N(C)[C@@H](C(C)C)C(=O)N1 (mixture of isomers)	.	.	.	.	.	-
COc1ccccc1S(=O)(=O)N(C)C[C@H]1Oc2cc(C#CCC3CCCC3)ccc2S(=O)(=O)N([C@@H](C)CO)C[C@@H]1C	-	-	-	82	-	-
C[C@H](CO)N1C[C@H](C)[C@H](CN(C)S(=O)(=O)c2ccc(Cl)cc2)Oc2ccc(NC(=O)Nc3ccc(F)cc3)cc2CC1=O	-	-	-	74	-	-
CO[C@@H]1CN(C)C(=O)c2ccc(NC(=O)c3cnccn3)cc2OC[C@H](C)N(CCc2ccccc2)C[C@H]1C	-	-	-	-	.	-
C[C@@H]1CN([C@@H](C)CO)C(=O)c2cc(NC(=O)Nc3ccccc3)ccc2O[C@@H](C)CCCCO[C@H]1CN(C)Cc1ccc(Cl)c(Cl)c1	-	-	-	81	-	-
CCCC#Cc1cnc2c(c1)C(=O)N([C@@H](C)CO)C[C@H](C)[C@@H](CN(C)S(C)(=O)=O)O2	-	-	-	.	-	-
O=C(N/N=C\c1ccc(CNS(=O)(=O)c2ccc(Cl)cc2)o1)C(=O)Nc1ccc(Oc2ccccc2)cc1	.	.	.	.	.	58.3
COc1ccccc1-c1ccc2c(c1)C(C)(Cc1ccc(Cl)c(Cl)c1)C(=O)N2 (configuration not stated)	100	-	-	-	-	-
C/C=C/c1ccc([C@@H]2[C@@H](CO)N(C(=O)CN(C)C)C23CN(C(=O)C2CCCCC2)C3)cc1	-	.	-	-	.	-
COc1ccc(C[C@H]2CCn3cc(nn3)COC[C@H](Cc3ccccc3)NC2=O)cc1	-	.	-	-	.	-
C[C@H]1CN([C@@H](C)CO)C(=O)c2cc(NC(=O)C3CCCCC3)ccc2O[C@@H]1CN(C)CC1CC1	-	-	-	.	-	-
O=C(/C=C/c1ccc2c(c1)OCO2)NCCSCc1cccc(Cl)c1	-	.	.	-	115	-
CCCC(=O)OCCNc1cc(Sc2nc3ccccc3[nH]2)c2nonc2c1[N+](=O)[O-]	-	.	.	86	-	76
